Compounds with a hit are over-represented: about 3% of the library has one in this group of screens.
SARS PLpro yeast: qHTS of Yeast-based Assay for SARS-CoV PLP | S. cerevisiae expressing SARS-CoV PLpro, growth rescue | Potency, µM (doses to about 32.9 µM), without a hit: at the highest dose activity, positive = growth rescue, usual class: activators | 0.19% of 330,000 active | AID 485353, 2010; calls by dose curve; further: 0% is about no effect; nearly all actives have a fitted effect of over 55% in size
Sm TGR inh: qHTS Assay for the Inhibitors of Schistosoma Mansoni Peroxiredoxins; Schistosoma mansoni thioredoxin glutathione reductase (TGR), Q962Y6; purified TGR, DTNB reduction, TNB absorbance 405 nm; Potency, µM (series often up to 114 µM), inactives show at the highest dose activity change, negative = inhibition, actives largely listed as inhibitors; 3% of 360,000 active; AID 485364, 2010; active means well fitted inhibition curve with a large enough effect; inconclusive means small, poorly fitted or top-dose-only effect; inactive means no such curve, though single readings can be large or run the other way; further: on the % scale 0 is the no-effect control and ±100 the full control effect; nearly all actives have a fitted effect of over 60% in size
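Kinetic colorimetric format: TGR-catalysed, NADPH-driven DTNB reduction monitored via TNB absorbance. Enzyme dispensed at 20 nM; compound exposure 15 min at room temperature before reaction start.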
Numbers without * were called inactive; ? = inconclusive; / = not tested or not shown; [ ] = dose if it differs, or a comment. Potency means the concentration at half of the fitted maximal effect.

SMILES	SARS PLpro yeast	Sm TGR inh
COC(=O)c1cc2oc3ccccc3c2n1Cc1nc(-c2ccccc2Cl)oc1C	/	-1%
Cc1ccc(S(=O)(=O)NCCc2nnc3ccc(SCC(=O)Nc4ccc(OC(F)(F)F)cc4)nn23)cc1	/	6%
COc1cccc(C(=O)CN2CCN(S(=O)(=O)c3ccc(Cl)cc3)CC2)c1	/	22µM*
COc1cccc(N2CCN(CC(=O)N3CCN(S(=O)(=O)c4ccc(Cl)cc4)CC3)CC2)c1	0%	5%
C(=C\c1ccco1)/C1=NN(c2ccccc2)C(c2ccco2)C1 (stereo not drawn)	-22%	28µM*
COc1ccc(C2=CC(c3c(C)nn(-c4ccccc4)c3Cl)n3nnnc3N2)cc1OC (stereo not drawn)	-1%	18µM*
CCc1ccc(-n2c(Cc3ccccc3)nnc2SCc2nc(-c3cccs3)no2)cc1	/	0%
CCCn1nc(NC(=O)c2ccco2)c2cc3ccccc3nc21	-2%	45µM*
COc1cccc(CN2CCNC(=O)C2CC(=O)N2CCCCO2)c1OC (stereo not drawn)	0%	/
CCOC(=O)C1(Cc2cccc(OC)c2)CCCN(C(=O)c2ccc(OC)o2)C1 (stereo not drawn)	1%	50µM*
Cc1ccc(C)c(N2CCN(c3nc4ccccc4n4c(C)nnc34)CC2)c1	/	3%
Cc1cccc(NC(=O)C2C3C=CC(O3)C2C(=O)O)c1 (stereo not drawn)	-26%	11µM*
CC(=O)n1c(=O)c2ccccc2c(=O)n1-c1ccccc1	-1%	32µM*
CC#CCN(Cc1ccco1)C(=O)c1ccc(OC2CCN(Cc3ccccn3)CC2)cc1	0%	79µM*
CCc1ccccc1NC(=O)C1CCCN(C(=O)c2cnn(-c3ccccc3)c2-n2cccc2)C1 (stereo not drawn)	/	3%
CC(C)c1cnc2c(c1SCC(=O)NCc1ccccc1Cl)c(=O)n(C)c(=O)n2C	/	21%
Cc1csc2nc(-c3cccc(NC(=O)c4c(F)cccc4F)c3)cn12	/	6%
CCOC(=O)c1oc2c(c1C)-c1nn(Cc3ccc(Cl)cc3)cc1CC2	/	-3%
Cc1cccc(NC(=O)C2C3C=CC(O3)C2C(=O)O)c1C (stereo not drawn)	-26%	45µM*
O=C(NCCc1ccc(Cl)cc1)c1cccn1-c1nnc(N2CCCC2)s1	/	8%
COc1cccc2cc(-c3nnc(Nc4ccccc4C)s3)c(=O)oc12	/	2%
Cc1ccc(/C=C/C(=O)c2ccccc(=O)c2O)c(C)c1	?	14µM*
C/C(CC(=O)Nc1ccc([N+](=O)[O-])cc1)=N\NC(=O)c1ccccc1O	-3%	-25%
Cc1ccc(C(=O)NCc2ccco2)cc1S(=O)(=O)N1CCCC1	4%	40µM*
CC(C)OCCCNC(=O)CCCN1C(=O)CCn2nc(-c3cccn3C)cc21	/	-9%
SMILES	SARS PLpro yeast	Sm TGR inh
C=CCn1c(=O)/c(=C/c2ccc(C)o2)s/c1=C(/C#N)C(=O)c1ccccc1	16%	-15%[11.4 µM]
Cc1ccc(NC(=O)C(C)Sc2nc(-c3ccccc3)c(C#N)c(=O)[nH]2)c(C)c1 (stereo not drawn)	/	-3%
Cc1cccc(N2CCN(c3ncnc4c3nc3n4CCCCC3)CC2C)c1 (stereo not drawn)	/	6%
CC1(C)CC(=O)C(C(C2=C(O)CC(C)(C)CC2=O)c2ccco2)C(=O)C1 (stereo not drawn)	1%	?
O=[N+]([O-])c1ccc(O)c(C=Nc2ccc3nc(-c4ccccc4)[nH]c3c2)c1	-41%	-14%
O=C(NC(=S)Nc1cccc(Cl)c1N1CCCCC1)c1ccco1	-19%	10%
CCOc1ccc(C(=O)NC(=S)Nc2cccnc2)cc1	18%	-3%
Cc1ccc(-c2cc(-c3ccc(Cl)cc3)c(C#N)c(N)n2)o1	-29%	3.5µM*
O=C(CSc1nnc(-c2cccnc2)n1Cc1ccco1)N1CCc2ccccc21	-3%	45µM*
COc1ccc(S(=O)(=O)N2CCN(S(=O)(=O)c3ccc(OC)cc3)CC2)cc1	6%	-9%
CNC[C@H](O)c1ccc(O)c(O)c1	-1%	14µM*
CCOc1cc(/C=C2/N=C(C)C(C(=O)OC)=C2O)ccc1O	2%	-26%
CN1CCN(Cc2c(O)ccc3occ(C(=O)c4ccccc4)c23)CC1	2%	-21%
Cn1c(=O)c2c(n3c4ccccc4nc13)NC(=O)CC2c1ccccc1F (stereo not drawn)	/	-9%
Cc1cc(-c2cc(-c3ccc(Cl)cc3)nc(N)c2C#N)co1	-18%	3.2µM*
COC(=O)c1ccc2c(c1)N(CC(=O)Nc1ccc(C)cc1Cl)C(=O)c1ccccc1S2	/	1%
CCc1ccc(NCc2cc3ccc(OC)cc3n(CC(=O)Nc3cccc(Cl)c3C)c2=O)cc1	/	-3%
COc1ccc(N2CCN(C(=O)/C=C/c3ccco3)CC2)cc1	1%	18µM*
CCOC(=O)CNC(=O)N1CCCN(S(=O)(=O)c2ccc3c(ccn3CC)c2)CC1	/	-15%
CCC(=O)NC(c1cccs1)c1cc(Br)c2cccnc2c1O (stereo not drawn)	0%	-33%
O=C(CC1C(=O)NCCN1Cc1cccc(F)c1)NC1CCCCC1 (stereo not drawn)	10%	35µM*
Fc1ccc(C[n+]2csc3ccccc32)cc1	-27%	0%
COc1ccccc1CNC(=O)C(NS(=O)(=O)c1cccs1)C(C)C (stereo not drawn)	/	6%
Oc1c(Br)cc(C=Nc2ccc3nc(-c4ccccc4)[nH]c3c2)c(O)c1Br	-2%	18µM*
